Laboratory results published in PubChem BioAssay (NCATS).
Inconclusive results are not listed. Calls of active or inactive are those of the source. Unless noted, the call rests on the fitted dose curve; in most records, active means well fitted curve in the direction sought with a large enough effect; inconclusive means small, poorly fitted or top-dose-only effect, or another doubt; inactive means no such curve, though single readings can be large; an effect the other way counts as inactive or inconclusive.

How the values were obtained:
[1] = Quantitative High-Throughput drug screen in 47 multiple myeloma cell lines against the NCATS MIPE library collection: VP6_DJ cell viability assay (AID 1919867); further: nearly all actives have a fitted effect of over 40% in size
Summary of the method: (§1)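 Plated at 500 cells per well, myeloma lines received MIPE 4.0 compounds by pin tool. Following 48 h culture at 37 °C, CellTiter-Glo luminescence gave viability relative to DMSO and media-only controls.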

[2] = Quantitative High-Throughput drug screen in 47 multiple myeloma cell lines against the NCATS MIPE library collection: UTMC2_PLB cell viability assay (AID 1919868); conditions: CellTiter-Glo ATP luminescence, 48 h; viability (% of DMSO control): at 45.8 µM (top of the series) unless noted; further: nearly all actives have a fitted effect of over 55% in size
Summary of the method: as §1

[3] = Quantitative High-Throughput drug screen in 47 multiple myeloma cell lines against the NCATS MIPE library collection: PE2_PLB cell viability assay (AID 1919869); further: nearly all actives have a fitted effect of over 35% in size
Summary of the method: as §1

[4] = Quantitative High-Throughput drug screen in 47 multiple myeloma cell lines against the NCATS MIPE library collection: PCM6_Riken cell viability assay (AID 1919870); further: nearly all actives have a fitted effect of over 30% in size
Summary of the method: as §1

[5] = Quantitative High-Throughput drug screen in 47 multiple myeloma cell lines against the NCATS MIPE library collection: RPMI8226_ATCC cell viability assay (AID 1919871); further: nearly all actives have a fitted effect of over 30% in size
Summary of the method: as §1

[6] = Quantitative High-Throughput drug screen in 47 multiple myeloma cell lines against the NCATS MIPE library collection: OPM2_DSMZ cell viability assay (AID 1919872); further: nearly all actives have a fitted effect of over 30% in size
Summary of the method: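 Steps: seed 500 cells per well; pin-transfer MIPE 4.0 library; incubate 48 h at 37C, 5% CO2, humidified; add CellTiter-Glo, 5 min room temperature; read luminescence.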

[7] = Quantitative High-Throughput drug screen in 47 multiple myeloma cell lines against the NCATS MIPE library collection: KMS11_JCRBsus cell viability assay (AID 1919873); further: nearly all actives have a fitted effect of over 50% in size
Summary of the method: as §1

[8] = qHTS drug screen for cell cycle checkpoint inhibitors in PARPi-resistant BRCA-mutant ovarian cancer cell lines. (AID 1963452; calls by dose curve); conditions: PEO1/OlaR viability, CellTiter-Glo luminescence, 96 h; for Z-AUC: stronger effect = lower value
Summary of the method: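 PEO1, PEO4 and PEO1/OlaR ovarian cancer cells, 600 per well, exposed 96 h at 37C to a dilution series. Viability read by CellTiter-Glo luminescence, normalized to DMSO and empty wells; activity summarized as Z-AUC.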

[9] = Quantitative High-Throughput drug screen in 47 multiple myeloma cell lines against the NCATS MIPE library collection: KMS28BM_JCRB cell viability assay (AID 1919874); further: nearly all actives have a fitted effect of over 35% in size
Summary of the method: as §1

[10] = qHTS profiling for inhibitors of Plasmodium falciparum proliferation (AID 504749); further: nearly all actives have a fitted effect of over 60% in size; conditions: P. falciparum in erythrocytes, SYBR Green DNA, 72 h
Summary of the method: (§2)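 Three-day growth assay of blood-stage parasites in erythrocytes (0.3% parasitemia, 2.5% hematocrit) at 37 C, 5% CO2, quantified by SYBR Green DNA staining after overnight detergent lysis.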

3D7 = experiment: as above; conditions: P. falciparum in erythrocytes, SYBR Green DNA, 72 h; series mostly up to 28.7 µM
Summary of the method: as §2

7G8 = experiment: as above; conditions: P. falciparum in erythrocytes, SYBR Green DNA, 72 h; series mostly up to 28.7 µM
Summary of the method: as §2

AA1029 = experiment: as above; conditions: P. falciparum in erythrocytes, SYBR Green DNA, 72 h; series mostly up to 28.7 µM
Summary of the method: as §2

AS120 = experiment: as above; conditions: P. falciparum in erythrocytes, SYBR Green DNA, 72 h; series mostly up to 28.7 µM
Summary of the method: as §2

ATS189 = experiment: as above; conditions: P. falciparum in erythrocytes, SYBR Green DNA, 72 h; series mostly up to 28.7 µM
Summary of the method: as §2

ATS95 = experiment: as above; conditions: P. falciparum in erythrocytes, SYBR Green DNA, 72 h; series mostly up to 28.7 µM
Summary of the method: as §2

C2A = experiment: as above; conditions: P. falciparum in erythrocytes, SYBR Green DNA, 72 h; series mostly up to 28.7 µM
Summary of the method: as §2

CP185 = experiment: as above; conditions: P. falciparum in erythrocytes, SYBR Green DNA, 72 h; series mostly up to 28.7 µM
Summary of the method: as §2

CP191 = experiment: as above; conditions: P. falciparum in erythrocytes, SYBR Green DNA, 72 h; series mostly up to 28.7 µM
Summary of the method: as §2

[11] = qHTS for identification of novel therapeutic agents for treatment of microphthalmiaassociated transcription factor (MiT) renal cell carcinoma (RCC) (AID 1963991; calls by dose curve); conditions: CellTiter-Glo, 48 h; for z-score: stronger effect = lower value
Summary of the method: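 Three TFE3-fusion RCC lines (UOK109, UOK124, UOK145), 500 cells/well in complete medium, were treated with MIPE 4.0 compounds for 48 hours at 37 C. Viability was by CellTiter-Glo luminescence, normalized to DMSO (100%) and empty wells (0%); curves fitted over 11 concentrations.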

[12] = measured here: PEO1 parental Z-AUC
Potency means the concentration at half of the fitted maximal effect.

OCc1ccc(-c2ccc(-c3ccc(CO)s3)o2)s1
1.79: Z-AUC [8, 12] | Z-AUC ([8]; measured here: PEO4 Z-AUC)
inactive: Z-AUC [8] 1.64
active: Potency [1] 20900 nM | Potency [2] 16600 nM | Potency [3] 3.72 µM | Potency [4] 7.43 µM | Potency [5] 23.5 µM | Potency [6] 23.5 µM | Potency [7] 11800 nM

CNC(=O)c1c(F)cccc1Nc1nc(Nc2cc3c(cc2OC)CCN3C(=O)CN(C)C)nc2[nH]ccc12
-0.708: Z-AUC ([8]; measured here: PEO4 Z-AUC)
inactive: Z-AUC [8] -0.375
active: Potency [1] 105 nM | Potency [2] 93.5 nM | Potency [3] 2.64 µM | Potency [4] 9.35 µM | Potency [5] 2.35 µM | Potency [6] 11.8 µM | Potency [7] 66.2 nM | Potency [9] 118 nM
-0.266: Z-AUC [8, 12]

CCCCOc1c(C(=O)c2c(F)cc(C)cc2F)cnc2n[nH]cc12
0.585: Z-AUC [8, 12]
inactive: Z-AUC [8] 0.41
active: Potency [1] 3320 nM | Potency [2] 3320 nM | Potency [3] 3.72 µM | Potency [4] 2.64 µM | Potency [5] 5.9 µM | Potency [6] 7.43 µM | Potency [7] 2640 nM | Potency [9] 2960 nM
-0.136: Z-AUC ([8]; measured here: PEO4 Z-AUC)

Nc1ccn([C@@H]2O[C@H](CO)[C@H](O)C2(F)F)c(=O)n1
inactive: Potency [6]
active: Potency [1] 526 nM | Potency [2] 14.8 nM | Potency [3] 0.332 µM | Potency [4] 1.87 µM | Potency [5] 0.469 µM | Potency [7] 296 nM | Potency [9] 5260 nM | Potency ([10]; parasite line A) 5.62 µM | Potency ([10]; parasite line B) 0.316 µM | Potency (3D7) 3.16 µM | Potency (7G8) 2.82 µM | Potency (AA1029) 1.58 µM | Potency (AS120) 3.55 µM | Potency (ATS189) 3.98 µM | Potency (ATS95) 5.62 µM | Potency (C2A) 3.98 µM | Potency (CP185) 5.62 µM | Potency (CP191) 1.41 µM

COc1ccc(-c2cc3c(C)nc(N)nc3n(C3CCC(OCCO)CC3)c2=O)cn1 (configuration not stated)
-1.22: Z-AUC [8, 12]
-1.31: z-score ([11]; TFE3-RCC viability, measured here: UOK124 Z-AUC)
active: Potency [1] 1 nM | Potency [2] 52.6 nM | Potency [3] 0.0469 µM | Potency [4] 0.264 µM | Potency [5] 0.0264 µM | Potency [6] 0.0662 µM | Potency [7] 7.4 nM | Potency [9] 59 nM | Potency [8] 490 nM | Potency ([11]; TFE3-RCC UOK109 viability, active = Z-AUC below -0.8 in all three lines) 11.8 nM
-2.61: z-score ([11]; TFE3-RCC viability, measured here: UOK145 Z-AUC)
-1.44: Z-AUC ([8]; measured here: PEO4 Z-AUC)
-2.89: z-score ([11]; TFE3-RCC UOK109 viability, measured here: UOK109 Z-AUC)

Nc1ncnc2c1c(-c1cccc(OCc3ccccc3)c1)cn2C1CC(CN2CCCC2)C1 (configuration not stated)
inactive: Z-AUC [8] -0.938
active: Potency [1] 743 nM | Potency [2] 66.2 nM | Potency [3] 1.66 µM | Potency [4] 7.43 µM | Potency [5] 2.96 µM | Potency [6] 14.8 µM | Potency [7] 372 nM | Potency [9] 526 nM
-0.783: Z-AUC [8, 12]
-1.2: Z-AUC ([8]; measured here: PEO4 Z-AUC)
